Consider 16 compounds from PubChem BioAssay AID651791 (National Center for Advancing Translational Sciences (NCATS), 2012).

Records with an inconclusive call do not appear. Active and inactive are the calls of the source. Calls come from the whole dose curve; as a rule, active = well fitted inhibition curve with a large enough effect; inconclusive = small, poorly fitted or top-dose-only effect; inactive = no such curve, though single readings can be large or run the other way.
Potency is the fitted concentration of half-maximal effect.

A short description of the test: InCell qHTS Assay for Inhibitors of the mTORC1 Signaling Pathway in MEF (Tsc2-/-, p53-/-) Cells: Hit Validation.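 Note: phospho-S6 Ser235/236 signal normalized to propidium iodide cell count per well; nearly all actives have a fitted effect of over 75% in size.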 Particulars: phospho-rpS6 immunofluorescence, 24 h; activity change, negative = inhibition: at 38.3 µM (top of the series). (In general: Quantitative high-throughput screening tests each substance at several concentrations.)
`Cc1nn(C(C)C(=O)NC2CCCCC2)c(=O)c2c1sc1ccccc12` (stereo unspecified): the activity change, negative = inhibition was -100%.
The same measure, in the same setting: with `Cc1nc2scc(C)n2c(=O)c1S(=O)(=O)Nc1ccc(N2CCOCC2)c(Cl)c1` the figure was -100%; with `Cc1ccc(-c2nnc(C3CCN(S(=O)(=O)c4ccc(C)c(C)c4)CC3)o2)cc1`, -100%; with `CCN(CC)CCNC(=O)c1ccc(Cn2c(=O)c3cccn3c3cccnc32)cc1`, -100%.
The same measure, in the same setting: with `COc1ccc(C2CC(=O)c3c([nH]c(C(=O)OC4CCCCCC4)c3C)C2)cc1OC` (stereo unspecified) the figure was -100%; with `CCOC(=O)N1CCN(Cc2nc3cc(NC(=O)c4ccc([N+](=O)[O-])cc4)ccc3n2C(C)C)CC1`, -100%; with `Cc1ccc(NC(=O)CSc2ccc(-c3ccccn3)nn2)cc1F`, -100%.
In the case of `Cc1cccn2c(Nc3ccccc3)c(-c3cccs3)nc12`, the activity change, negative = inhibition was -100%.
Still for that read-out and setting: the result for `O=C(CCCn1c(=O)c2ccccc2n(Cc2cccc(Cl)c2)c1=O)NCCc1ccc(Cl)cc1` reads -100%.
Regarding `COc1ccc2nc(NC(=O)c3nc(S(=O)(=O)Cc4ccccc4)ncc3Cl)sc2c1`, the Potency was 1650 nM (active).
For the compound `COc1cc(C)ccc1OCCn1c(-c2ccc(Cl)cc2)nc2ccccc2c1=O`, the activity change, negative = inhibition was -100%.
Regarding `CCn1c(CN2CCC(C)CC2)nc2cc(NC(=O)c3ccccc3[N+](=O)[O-])ccc21`, the activity change, negative = inhibition was -100%.
For `CCS(=O)(=O)c1ncc(Cl)c(C(=O)Nc2ccccc2)n1`, the Potency was 2610 nM (active).
For `CCc1ccccc1NC(=O)CSc1nc2c(oc3ccccc32)c(=O)n1-c1ccccc1F`, the activity change, negative = inhibition was -100%.
The same measure, in the same setting: with `Cc1ccccc1C(=O)N1CCN(CCc2ccccn2)CC1` the figure was -100%.
The same measure, in the same setting: the result for `CCc1ccc2ncc(S(=O)(=O)c3ccc(Cl)cc3)c(N3CCN(CC)CC3)c2c1` reads -100%.
